Reference: ChEMBL document CHEMBL5308541, “MAIP: An Open-Source Tool to Enrich High-Throughput Screening Output and Identify Novel, Druglike Molecules with Antimalarial Activity” (ACS Med Chem Lett, 2023)
Screen size: about 4,800 compounds; about 410 (8.5%) showed an effect of 50% or more. This excerpt belongs to a sample that is enriched for strong results.

These compounds were tested on Plasmodium falciparum (assay: Confirmatory screen in NF54 pLDH assay, in single point, at 2uM, 72h). Details: timepoint 72 hour.
Format: functional, Erythrocyte

Row | SMILES | % Inhibition
1 | O[C@H]1CCN(Cc2ccccc2CNc2cccc(-n3ccnc3)n2)C1 | 101%
2 | CC(CNc1nc(NCC(C)N2CCOCC2)c2cc(Cl)ccc2n1)N1CCOCC1 (configuration not stated) | 102%
3 | Cc1cnccc1NCCNCc1cnc(N2CCCCC2)nc1 | 62%
4 | CN(C)C1CCN(CCN[C@H]2CCc3ccc(F)cc32)CC1 | 97%
5 | O[C@H](COc1ccccc1CNCc1cc(-c2ccccc2)[nH]n1)CN1CCCCC1 | 103%
6 | Nc1ccnc2ccc(-c3ccc(C(=O)NCC4CCOCC4)cc3)cc12 | 102%
7 | COCCN1CCC[C@@]2(CCN(c3ccnc4cc(Cl)ccc34)C2)C1 | 101%
8 | COc1cc2nc(-c3ccc(F)c4cccnc34)nc(N)c2cc1OC | 102%
9 | CCCN1CCC(N2CC(c3cccnc3)C(c3nc(C4CCCC4)no3)C2)CC1 (configuration not stated) | 10%
10 | COc1ccc2c(C)cc(NCCCN3CCC[C@H](C(N)=O)C3)nc2c1 | 100%
11 | O=C1C2CCCCC2C(c2c(-c3ccccc3)[nH]c3ccccc23)N1Cc1ccccc1 (configuration not stated) | 33%
12 | COc1ccc(-c2cc(-c3ccccc3O)n([C@@H]3C(=O)Nc4ccc(Br)cc43)n2)cc1 | 46%
13 | Cc1ccc2[nH]cc(-c3cc(N4CCOCC4)nc(N)n3)c2c1 | 55%
14 | NC(=O)[C@]1(O)CCN(c2ccnc3ccc(Oc4ccccc4)cc23)C1 | 33%
15 | COc1ccc2cc(NC(=O)c3cc(-c4c(C)nn(C)c4C)[nH]n3)cnc2c1 | 81%
16 | CCNc1nc(C)cc(Nc2ccc(NC(=O)Nc3ccc(F)cc3F)cc2)n1 | 99%
17 | Cc1nc2ccc(Oc3ccccc3)cc2c(O)c1CN(C)C1CCN(C)CC1 | 28%
18 | Cc1cc(N2CCC(N(C)Cc3cc(-c4ccccc4)n[nH]3)CC2)nc(N)n1 | 52%
19 | Cc1ccccc1CN1CCC(CNc2c3c(nc4ccccc24)CCC3)CC1 | 103%
20 | COc1ccc2c(N3CC[C@H](CN4CCCC4)C3)ccnc2c1 | 102%
21 | O=C(NC1CCN(CCOc2ccc(Cl)cc2)CC1)c1c[nH]c2ccncc2c1=O | 100%
22 | CN(C)C1(CNc2nc(C(F)(F)F)nc3cc(F)ccc23)CCCCCC1 | 57%
23 | CN(C)CCN1CCC(NC2CCC(O)(c3cccc(Cl)c3)CC2)CC1 (configuration not stated) | 33%

Row | SMILES | % Inhibition
24 | Cc1cccc(N2CCC(NCc3cc(C)cc(CN4CCN(C)CC4)c3C)CC2)c1 | 84%
25 | N#Cc1cccc(Cl)c1N1CCC(N2CCCC2)CC1 | 38%
26 | Cc1ccc2nc(NC[C@H]3CCN(C4CC4)C3)cc(C)c2c1 | 100%
27 | Cc1cc(O)c(Cl)cc1-c1cccc2c(N)ccnc12 | 94%
28 | CCN1CCN([C@H]2CCN(c3ccnc4ccncc34)C2)CC1 | 98%
29 | CCCN1CCC(Nc2cc(C)nc3ccccc23)CC1 | 89%
30 | c1cncc(-c2ccc(CNC3CCN(Cc4cccs4)CC3)cc2)c1 | 86%
31 | Cc1nc2ccc(CNC3CCN(c4ccc(F)c(F)c4)CC3)cc2[nH]1 | 64%
32 | O=C(Nc1cncnc1N1CCCC1)c1cc(F)cc2[nH]cnc12 | -8%
33 | COc1ccc2[nH]cc(C3=CCN(c4ccc5nnc(-c6ccccc6F)n5n4)CC3)c2c1 | 41%
34 | Fc1ccc(N2CCC(N[C@@H]3COC4(CCNCC4)C3)CC2)cc1F | 6%
35 | CCc1cc(Nc2ccc(N3CCOCC3)nc2)nc(-c2ccncc2)n1 | 42%
36 | COc1ccc2cc(-c3cc(N)ccn3)[nH]c2c1 | 89%
37 | O[C@H]1CCN(Cc2cccc(NCc3cn4ccnc4s3)c2)C1 | 45%
38 | CCOc1ccc2nc(N3CCC(N4CCC([C@H](O)c5cccnc5)CC4)CC3)nc(C)c2c1 | 8%
39 | c1ccc2c(c1)CN(c1ncnc3[nH]ccc13)CC1(CCOCC1)O2 | -5%
40 | O=C(NCc1ccc(OC(F)(F)F)cc1)N(CCN1CCCC1)[C@H]1CCCNC1 | 33%
41 | CCOc1cc2nccc(N3C[C@H]4CN(C)C[C@H]4C3)c2cc1OCC | 96%
42 | OC[C@H](CNCc1cc2ccc(F)cc2[nH]1)c1ccccc1Cl | 82%
43 | CN1CCC[C@H](CN2CCN(Cc3cc4n(n3)CCCNC4)CC2)C1 | -7%
44 | C[C@H](Nc1nc(N)c2ccccc2n1)c1cccc(-n2cncn2)c1 | 29%
45 | Cc1cc(NC[C@H]2CN(CC(C)C)CCO2)c2ccccc2n1 | 28%
46 | CCn1cc(-c2cccc(C(=O)N[C@@H](C)CN3CCc4ccccc4C3)c2)cn1 | 38%

Row | SMILES | % Inhibition
47 | CN(Cc1cn(CC(N)=O)c2ccccc12)CC1CCN(CCc2ccc(F)cc2)CC1 | 41%
48 | CN(C)C1(CNc2nc(C(F)(F)F)nc3cc4c(cc23)OCO4)CCCCCC1 | 49%
49 | Cc1ccccc1-c1cccc(CNCCCN2CCC[C@H](O)C2)c1 | 17%
50 | OC1(c2ccc(Cl)cc2)CCN(C[C@@H]2CCCN3CCCC[C@H]23)CC1 | 88%
51 | COCCN1CC[C@H](CNC2CCN(c3ncc4ccc(F)cc4n3)CC2)C1 | 71%
52 | COc1ccc(-c2cncc(C(=O)NCC3CCN(CCN(C)C)CC3)c2)cc1 | 96%
53 | Cc1nc(-c2ccccn2)nc(NC2CCN(CC(F)F)CC2)c1C | 24%
54 | CN1CCN(CCOc2ccccc2CN(C)Cc2cc3cc(F)ccc3[nH]2)CC1 | 104%
55 | Cc1cc(N2CCC(NC3CCCC3Cc3ccc(F)cc3)CC2)nc(N)n1 (configuration not stated) | 103%
56 | CCOc1cc(C(=O)NC2CCN(CC3CCCC3)CC2)cc(-c2ccccc2)c1OC | 99%
57 | COc1ccc2c(O)c(Br)c(C)nc2c1 | 72%
58 | CCN(Cc1[nH]c2ccc(Cl)cc2c1C)CC1CCN(C2CCN(C)CC2)CC1 | 102%
59 | Cc1cc(N2CCC(Nc3ccnc4ccncc34)CC2)nc(C)n1 | 7%
60 | Cc1c(CN2CCC(O)(Cn3ccnc3)CC2)[nH]c2c(Cl)cccc12 | 99%
61 | COc1ccnc(NCCCc2nc(-c3ccncc3)cs2)n1 | 64%
62 | c1ccc(-c2ccnc(C3CCN(CC45CNCC4C5)CC3)n2)cc1 (configuration not stated) | 96%
63 | Cc1cc(N2CCC(NCCCN3CCCc4ccccc43)CC2)nc(N)n1 | 88%
64 | Cc1ccc2nc(-c3cccc(NC(=O)c4ccc(OC(F)(F)F)c(Cl)c4)c3)[nH]c2n1 | 74%
65 | Nc1nc(NCC2CCN(CCc3ccccc3)CC2)cc([C@H]2C[C@@H](N)C2)n1 | 26%
66 | O[C@@H](CNCc1cc2cc(Cl)c(Cl)cc2[nH]1)c1ccc(F)cc1 | 80%
67 | CCOc1ccc2nc(CN(CC)CC3CCN(C4CCN(C)CC4)CC3)ccc2c1 | 99%
